# ERK EGF inh = EGF-driven ERK pathway inhibition; HEK293-V1b, EGF-stimulated phospho-ERK AlphaScreen; Potency, µM (doses to about 11.5 µM), without a hit: at the top dose activity change, negative = inhibition, usual class: inhibitors; 130,000 compounds, 0.41% hits; AID 1454; active = well fitted inhibition curve with a large enough effect;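 also: plate controls were stimulated vehicle wells for no effect and unstimulated vehicle basal for full effect; nearly all actives have a fitted effect of over 55% in size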
#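 After overnight plating in 1% FBS, HEK293-V1b cells received test compound for half an hour, then a 5 min pulse of EGF (25 nM); ERK phosphorylation in lysates was read by bead-based AlphaScreen.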
# Numbers without * were called inactive; [ ] = dose if it differs, or a comment. The sample as a whole holds a higher share of hits than the screen did. Potency is read from the fitted curve at half-maximal effect.
SMILES,ERK EGF inh
COC(=O)N/N=C/c1ccc([N+](=O)[O-])o1,-11%
CN(CC(=O)Nc1ccccc1Sc1ccccc1)C1CCCCC1,2%
Cc1cc2c(Nc3ccccc3)ncnc2s1,14µM*
CC(C)(C)[C@]1(O)CCN2CC3c4ccccc4CCc4cccc(c43)[C@@H]2C1 (stereo partly specified),-1%
COC(=O)N[C@@H](c1cccc(C)c1)C(C(C)=O)C(=O)OC (stereo partly specified),-1%
Oc1ccc([C@@H]2CNCCc3c2cc(O)c(O)c3Cl)cc1,-2%
CC(=O)N1/C(=C/c2ccc(N(C)C)cc2)C(=O)c2ccccc21,25µM*
Cc1[nH]n(-c2ccccc2)c(=O)c1N=O,-8%
COc1ccccc1NS(=O)(=O)c1ccc(N/N=C/c2c(C)nn(-c3ccccc3)c2N2CCCC2)c([N+](=O)[O-])c1,13µM*
COc1ccc(N2CCN(C(=O)Nc3ccccc3Cl)CC2)cc1,-1%
O=C(O)c1ccc(Sc2nnc3ccccn23)c([N+](=O)[O-])c1,5%[57.5 µM]
COc1ccccc1N1CCN(/N=C/C=C\c2ccccc2[N+](=O)[O-])CC1,25µM*
O=C(COC(=O)/C=C/c1cccs1)NC1CC1,2%
COC(=O)N[C@@H](/C=C/c1ccccc1)[C@@H](C)[N+](=O)[O-],-15%
NS(=O)(=O)c1ccc(N/N=C/c2ccc3c(c2)OCO3)c([N+](=O)[O-])c1,-2%
Cc1nn(-c2ccccc2)c(N)c1C1(O)C(=O)N(C)c2ccccc21 (stereo unspecified),7%
O=C(NO)c1ccccc1C(F)(F)F,5%
Cc1ccc(C(=O)OCC(=O)c2c[nH]c3ccccc23)cc1,5%
C=CCOC(=O)N[C@H](/C(C(=O)OC)=C(\C)NCc1ccccc1)c1cccc(F)c1,-3%
O=[N+]([O-])c1cc(C(F)(F)F)cc([N+](=O)[O-])c1NN=C1CCCCC1,18µM*
CC[C@H](C)[C@@H](NC(=O)O[C@@H]1Cc2cc(OC)ccc2O[C@H]1c1cccc(OC)c1)C(=O)OC,4%
S=C1CCC(c2ccc(Br)cc2)=NN1c1ccccc1,-3%[57.5 µM]
COC(=O)C1(Cc2ccccc2)C=C2C(=C(C(C)C)C(=O)C2C)CN1 (stereo unspecified),3%
Nc1nc(-c2ccccc2)c(N=Nc2cccc3ccccc23)s1,20µM*
COC(=O)CC1[C@@]2(C)C[C@]34OC5(C)OC6(C7CC(=O)OC(c8ccoc8)[C@]7(C)CCC6(O5)[C@]13C)C(OC(C)=O)[C@]4(OC(C)=O)C2OC(C)=O (stereo partly specified),19%
SMILES,ERK EGF inh
CN1CCC/C1=C/C=C1\SC(=S)NC1=O,-2%
CCc1ccccc1NC(=S)N1CCC(NC(=O)c2ccc(OC)cc2)CC1,-12%
FC(F)(F)c1ccccc1-n1ccnc1,4%
O=C(O)c1ccc(/C=C2\SC(=S)N(Nc3ccccc3)C2=O)cc1,-11%[57.5 µM]
CN(/N=C/c1ccc([N+](=O)[O-])o1)c1ccccc1,25µM*
COc1ccc2[nH]cc(CCNc3nc(-c4ccoc4)nc4ccccc34)c2c1,35%
CC1=NN(c2ccccc2)C(=O)/C1=C\C=C1/N(C)c2ccccc2C1(C)C,13µM*
COC(=O)C1(C(=O)OC)Cc2conc2[C@H]1c1ccccc1,-2%
CN1/C(=C\C(=S)NC(=O)c2ccc([N+](=O)[O-])cc2)C(C)(C)c2ccccc21,3%
COc1cc(C(=O)O)ccc1O,1%
COc1ccc(Oc2ncc3nc(C)c(=O)n(CCc4ccccc4)c3n2)cc1,4%
COc1cc(/C=N/O)ccc1OCc1ccc(Cl)cc1,-11%
CN1/C(=C\C(=O)Nc2cccc(Cl)c2)C(C)(C)c2ccccc21,8%
Cn1c(-c2nc(-c3ccccc3)cs2)nc2ccccc21,14%
O=C(O)C1CC(C2CCCCN2)CN2CCCCC12 (stereo unspecified),7%
Cc1csc2c(N3CCN(C(=O)c4ccc(C(C)(C)C)cc4)CC3)ncnc12,28µM*
CCN1C(=O)/C(=C\c2ccncc2)SC1=S,-15%[57.5 µM]
Cc1ccccc1CN1CCN(S(=O)(=O)c2cccs2)CC1,1%
COc1ccc(/C(=C/Nc2cccc(Br)c2)C(C)=O)cc1OC,2%
Cc1cccc[n+]1CCCCCCCCCC[n+]1ccccc1C,-8%
Cc1cc2ccccn2c1C(=O)c1cc([N+](=O)[O-])cc([N+](=O)[O-])c1,28µM*
OC(CNCCc1ccc(C(F)(F)F)cc1)COc1ccc2ccccc2c1 (stereo unspecified),35µM*
O=S(=O)(c1ccccc1)N1CCC2(CC1)CN(c1ccccn1)C2,-4%
O=C(Cc1ccc(Br)c2ccccc12)N/N=C/c1ccccn1,4%
O=c1cnc2cnc(N3CCOCC3)nc2n1C[C@H]1CCCO1,-7%
SMILES,ERK EGF inh
CC[n+]1ccc(/C=C/c2ccc(N(C)C)cc2)c2ccccc21,14µM*
C=C(C)C(=O)/C=C/CCC/C=C/C(=O)OCC,2%
Nc1ccc(SCC(=O)Nc2cccc([N+](=O)[O-])c2)cc1,3%
Clc1ccccc1-c1nccc(-n2ccnc2)n1,26%
CC/C=C\C/C=C\C/C=C\C/C=C\C/C=C\C/C=C\CCC(=O)O[C@H](COCCCCCCCCCCCCCCCC)COP(=O)([O-])OCC[N+](C)(C)C,-6%
CN(C)C(=O)c1ccc(-c2ccc3ncnc(NCc4cccnc4)c3c2)cc1,29%
COc1ccc(-c2[nH]ncc2CN2CCC(OCc3ccccn3)CC2)c(F)c1,-2%[57.5 µM]
COCCCNC(=O)c1ccc2c3c(onc13)-c1ccccc1C2=O,32µM*
CCCn1c(-c2ccc(F)cc2)nc2c(N3CCN(CCC(=O)OCC)CC3)nc(C)nc21,-2%
COc1ccc(-c2cn[nH]c2-c2ccc(OCc3ccccc3)cc2O)cc1,22µM*
COC(=O)C1(C(=O)OC)CC2=CC(CC2=O)Cc2ccccc2[C@@H]1C[N+](=O)[O-] (stereo partly specified),-2%
Cc1cc(C)c(NS(=O)(=O)c2ccc(NC(=O)/C=C/C(=O)O)cc2)c(C)c1,30%
C[N+]1(C)CC[C@@H](OC(=O)[C@@](O)(c2ccccc2)C2CCCC2)C1,0%[25.7 µM]
O=C(/C=C/c1ccc2c(c1)OCO2)NCCCN1CCOCC1,-14%
COc1ccc2c(c1)C(=O)[C@H](OC(=O)Nc1ccc(C)c(Br)c1)[C@@H](c1ccc(OC)c(Br)c1)O2,-5%
CCOCC(=O)Nc1cc(C)on1,-4%
CC1=NN(c2ccccc2)C(=O)/C1=C/N(C)C,8%[57.5 µM]
Cc1ccccc1NC(=S)NCC1CCC(CNC(=S)Nc2ccccc2C)CC1 (stereo unspecified),7%[57.5 µM]
CN(C)c1ccc(N=C/C=C2/N(C)c3ccccc3C2(C)C)cc1,14µM*
O=C(NS(=O)(=O)c1ccc(F)cc1)O[C@@H]1C(=O)c2cc(Br)ccc2O[C@H]1c1ccc2c(c1)OCO2,-6%
C=C[C@@H](C1=CC(=O)C(OC)=C(OC)C1=O)c1ccccc1,3%
CCN(CC)S(=O)(=O)c1cccc(C(=O)c2c(C)cc3ccccn23)c1,3%
CSC(N)=NCCCC(N)C(=O)O (stereo unspecified),34%
COc1ccc(N2CC(=O)N(c3ccccc3)C2=S)cc1,5%

# Compound activity: PubChem, National Center for Advancing Translational Sciences (NCATS)
